About 50 (2%) of roughly 3,300 compounds were called active. Only a sample is shown. Measured potencies and affinities stand elsewhere. A number with no mark means an inactive call.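 Rule for the calls: active = concentration giving half-maximal inhibition at or below 20 micromolar; inactive = half-maximal concentration above 20 micromolar, or not dose tested.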
Experiment: Jurkat cell viability reduction – Jurkat E6.1, NIH starter set, primary screen (AID 364);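 note: 100% = cells treated with 4 µM doxorubicin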
Settings: Jurkat E6.1 viability, ATP luminescence, 48 h; at 4 µM; active compounds read high

| SMILES | inhibition |
| --- | --- |
| c1ccc(OCc2nn3c(-c4cccnc4)nnc3s2)cc1 | -5.4% |
| CN(Cc1ccccc1)c1ncnc2ccc(Br)cc12 | 7.2% |
| c1ccc(N2CCN(c3nc(NCc4ccco4)c4ccccc4n3)CC2)cc1 | 2.5% |
| Oc1ccccc1-c1nc(NCc2ccco2)c2ccccc2n1 | -6.1% |
| Clc1ccc(-n2ncc3c(NCc4cccs4)ncnc32)cc1 | 18.1% |
| Clc1ccc(-n2ncc3c(NCc4ccccn4)ncnc32)cc1 | 5.5% |
| CCN(CC)CCCn1c(C)cc2c(c1=O)C(c1ccc(OC)c(OC)c1OC)C(C#N)=C(N)O2 (centres undefined) | 1.4% |
| CCCOc1cccc(C2/C(=C(/O)c3ccccc3)C(=O)C(=O)N2CCN(C)C)c1 (centres undefined) | 2.5% |
| O=C(c1coc(=O)c(Br)c1)N1CCOCC1 | 7.3% |
| COc1cccc(-c2nc(N3CCCCC3C)c3ccccc3n2)c1O (centres undefined) | -2% |
| Cc1nc(NS(=O)(=O)c2ccccc2)sc1NC(=O)OCCN(C)C | 9.6% |
| COC(=O)C1=C(N)Oc2cc(C)oc(=O)c2C1c1ccncc1 (centres undefined) | -9.1% |
| O=C(O)CCc1nn2cc(-c3ccccc3)nc2[nH]c1=O | -5.8% |
| Cc1cc(C)n(CC(=O)c2ccccc2)c(=O)c1C#N | -17.6% |
| O=c1[nH]c2sc3c(c2c(=O)n1Cc1ccccc1)CCC3 | 1.3% |
| COc1ccc(C2=CC(c3cccc(OC)c3)n3nnnc3N2)cc1 (centres undefined) | -8.6% |
| COc1cccc(C2=CC(c3ccc(N(C)C)cc3)n3nnnc3N2)c1 (centres undefined) | -9.6% |
| Cc1nc(SC2C=CS(=O)(=O)C2)n[nH]1 (centres undefined) | -8.6% |
| CCCCNC1=C(Br)C(=O)CC(C)(C)C1 | -3.7% |
| Cn1c(Cn2cnc3ccccc32)nc2ccccc21 | 2.8% |
| CC(C(=O)N1CCOCC1)N1C(=O)c2ccccc2C1=O (centres undefined) | -0.7% |
| OCCNc1ncnc2c1c(-c1ccccc1)c(-c1ccccc1)n2Cc1ccco1 | 11.5% |
| O=c1c(C=NCCCn2ccnc2)c(-c2ccccc2)[nH]n1-c1nc2ccccc2s1 | -4.4% |
| CCCOc1cccc(CN2CCCCC2c2cccnc2)c1 (centres undefined) | 0.8% |
| CNC(=O)C1CC(=O)N(Cc2ccccc2)C(=Nc2ccc(OC)cc2)S1 (centres undefined) | -6.1% |

| SMILES | inhibition |
| --- | --- |
| CCCCOC(=O)CCc1nc2ccccc2[nH]1 | 0.2% |
| CCCCOC(=O)Nc1ccc(S(=O)(=O)Nc2nc(C)cc(C)n2)cc1 | 6.7% |
| CCOc1ccc2nc(SCC(=O)Nc3ncccn3)[nH]c2c1 | -1.3% |
| COCCNc1oc(-c2ccc(Cl)cc2)nc1C#N | 2.9% |
| CCN(CC)CCCN1C(=O)C(=O)/C(=C(/O)c2ccc(C)cc2)C1c1ccccn1 (centres undefined) | -5.6% |
| CCCNc1ncnc2c1cnn2-c1ccc(OC)cc1 | -3.3% |
| CCOc1ccc(CC2CC(=O)NC2=O)cc1 (centres undefined) | -9.7% |
| Cc1cn([C@H]2C=C[C@@H](CO)O2)c(=O)[nH]c1=O | -6.6% |
| Cc1cn([C@H]2C[C@H](N=[N+]=[N-])[C@@H](CO)O2)c(=O)[nH]c1=O | 0.1% |
| Cn1cc(C(=O)NCN2CCCCC2)c2ccccc21 | -0.4% |
| CC(C)c1nc(NCC2CCCO2)c(C#N)c2c1COC(C)(C)C2 (centres undefined) | 9.3% |
| Nc1nnnn1/N=C/c1ccco1 | 8% |
| CCc1nc(N2CCCC2)c(C#N)c2c1CCCC2 | 2.4% |
| COc1ccc(Nc2oc(-c3cccs3)nc2C#N)cc1 | 9.1% |
| COc1ccc(N2CC(=O)N(c3ccc(OC)c(OC)c3)CC2=O)cc1OC | -0.2% |
| O=C1CCCN1c1ccc(S(=O)(=O)NCc2ccco2)cc1 | 7.4% |
| NC(=O)c1cc(-c2ccccc2)nc(Oc2ccccc2)n1 | 16.2% |
| CC(C)Oc1ccc(/C(O)=C2/C(=O)C(=O)N(CCN3CCOCC3)C2c2ccccc2)cc1 (centres undefined) | -8.3% |
| CCOc1cc(CN2CCOCC2)cc(C(C)=O)c1 | 3.2% |
| Cn1c(N)c(C#N)c(C#N)c1-c1ccccc1 | -0.9% |
| CCCCCOC(=O)Cc1c(C)nc(-c2ccccc2)[nH]c1=O | 3.9% |
| COc1ccc(C(=O)CCN2CCCCCC2)cc1 | -4.7% |
| COc1ccc(C(O)C(CN2CCOCC2)c2ccccc2)cc1 (centres undefined) | -2.1% |
| C=C(C)CSC1=C(C#N)C(c2ccsc2)CC(=O)N1 (centres undefined) | 8.6% |
| CCCCCCSC1=C(C#N)C(c2ccccc2)CC(=O)N1 (centres undefined) | -7% |

| SMILES | inhibition |
| --- | --- |
| CN1C2C=C3C(C#N)=C(N)C(C#N)(C#N)[C@@H](c4ccc(Cl)cc4)[C@@H]3C1CC2 (some centres undefined) | 1.6% |
| CCOc1cccc(C2C(C#N)=C(N)Oc3cc(C)oc(=O)c32)c1OCC (centres undefined) | -9.9% |
| O=C(NCc1cccnc1)NC(C(F)(F)F)C(F)(F)F | -8.9% |
| CC(NC(=O)Nc1nccs1)(C(F)(F)F)C(F)(F)F | -6.2% |
| CCC(NC(=O)Nc1nccs1)(C(F)(F)F)C(F)(F)F | -5% |
| O=C(NCC(F)(F)F)Nc1nnc(C(F)(F)F)s1 | -6.7% |
| CCSc1nnc(NC(=O)NC(CC)(C(F)(F)F)C(F)(F)F)s1 | -11.5% |
| COCCCn1c(C)nc2c(c1=O)c1nc3ccccc3nc1n2CCc1ccccc1 | 4.1% |
| CC1CCCCN1C(=O)C12CCC(C)(/C(=N/O)C1)C2(C)C (centres undefined) | -9.3% |
| CCOC(=O)C1=C(N)c2ccccc2CC1C(C)C (centres undefined) | 7% |
| COc1cc(C2C(C#N)=C(N)Oc3cc(C)n(CCN4CCOCC4)c(=O)c32)cc(OC)c1OC (centres undefined) | -2.9% |
| COc1cccc(C2C(C#N)=C(N)Oc3cc(C)[nH]c(=O)c32)c1OC (centres undefined) | 7.3% |
| COc1ccc(-c2cc3nc4n(c(=O)c3s2)CCOC4)cc1 | 4.7% |
| COc1cc(NC(=O)NC(C)(C(F)(F)F)C(F)(F)F)cc(OC)c1OC | -6.8% |
| OCCOCCNc1ncnc2c1cnn2-c1ccc(Cl)cc1 | 3.8% |
| CN1CCN(c2c3c(c(C#N)c4nc5ccccc5n24)CCCC3)CC1 | 4.7% |
| CCOC(=O)C1Cc2c([nH]c3ccccc23)C(C)N1 (centres undefined) | -10.3% |
| Cc1cc(NC(CC(C)C)C(=O)O)nc(Cc2ccccc2)n1 (centres undefined) | 0.4% |
| CC1(C2(O)CC(c3ccccc3)ON2)CCCCC1 (centres undefined) | 13.9% |
| CC1CN(C2CCN(S(=O)(=O)c3ccccc3)CC2)CC(C)O1 (centres undefined) | 7.8% |
| C(=N\n1cnnc1)/c1ccccn1 | -0.2% |
| CCOC(=O)CC(=O)CSc1nc(N)c(C#N)c(-c2ccc(Cl)cc2)c1C#N | 9.6% |
| Cc1cc(-c2cc(-c3ccc(Cl)cc3)nc(N)c2C#N)co1 | 7.7% |
| CC(=O)c1c(OCC(=O)O)ccc2c(C)cc(=O)oc12 | 6.9% |
| c1ccc(CN2CCN(c3ncnc4c3[nH]c3ccccc34)CC2)cc1 | 28.5% |

| SMILES | inhibition |
| --- | --- |
| c1ccc2c(c1)[nH]c1c(N3CCSCC3)ncnc12 | 29.6% |
| Cc1cc(=O)oc(C)c1C(=O)N1CCN(C)CC1 | -1% |
| CN(C)CCCN1C(=O)C(O)=C(C(=O)c2cc3ccccc3o2)C1c1ccccc1 (centres undefined) | 0% |
| Nc1ccc2oc3ncccc3c(=O)c2c1 | -1.7% |
| CC(C)Oc1ccc(/C(O)=C2/C(=O)C(=O)N(CCN(C)C)C2c2ccco2)cc1 (centres undefined) | 5.7% |
| COc1cccc(N2CCN(c3ncnc4c3[nH]c3ccccc34)CC2C)c1 (centres undefined) | 22.3% |
| Cc1ccc2[nH]c3c(N4CCN(Cc5ccc6c(c5)OCO6)CC4)ncnc3c2c1 | 18.7% |
| Fc1ccc2[nH]c3c(N4CCN(c5ccccc5)CC4)ncnc3c2c1 | 28.7% |
| COc1ccc2[nH]c3c(N4CCN(Cc5ccc6c(c5)OCO6)CC4)ncnc3c2c1 | -0.5% |
| N#CCCSCc1ccc(OCC(=O)O)cc1 | -5.7% |
| CCn1cc(C(=O)NCc2ccco2)c(=O)c2cc(F)c(N3CCN(C(=O)c4ccco4)CC3)cc21 | 7.2% |
| Cc1cc(C)n(C(=O)CNC(=O)c2cccs2)n1 | 2.3% |
| COCCOC(=O)C1=C(C)NC(SCC(=O)NC(C)(C)C)=C(C#N)C1c1ccco1 (centres undefined) | 9.1% |
| Cc1ccc(NC(=O)CSC2=C(C#N)C(c3ccco3)C3=C(CCCC3=O)N2)cc1 (centres undefined) | 6.6% |
| CCc1ccc(NC(=O)CSC2=C(C#N)C(c3ccco3)C3=C(CCCC3=O)N2)cc1 (centres undefined) | 3.5% |
| COc1ccccc1NC(=O)C1=C(C)NC(SCC(=O)c2ccc(C)cc2)=C(C#N)C1c1ccco1 (centres undefined) | -6.6% |
| CCc1ccccc1NC(=O)CSC1=C(C#N)C(c2ccc(O)c(OC)c2)C2=C(CCCC2=O)N1 (centres undefined) | -3.3% |
| N#CC1=C(SCc2ccccc2)NC2=C(C(=O)CCC2)C1c1ccc2c(c1)OCO2 (centres undefined) | 13.1% |
| CCCCc1ccc(NC(=O)CSC2=C(C#N)C(c3ccco3)C3=C(CCCC3=O)N2)cc1 (centres undefined) | -2.5% |
| CCN(CC)C(=O)CSC1=C(C#N)C(c2ccco2)C(C(=O)OCCOC)=C(C)N1 (centres undefined) | -2.1% |
| Cc1cc(CCC(=O)O)c(C)cc1CCC(=O)O | -4.4% |
| NS(=O)(=O)c1ccc(-c2ccc(C=NC3CCS(=O)(=O)C3)o2)cc1 (centres undefined) | 10.2% |
| O=C(C1CCCCC1)N1CCCn2c1nc1ccccc12 | 1.8% |
| O=C1C2CC=C(Cl)CC2C(=O)N1CNc1ccccn1 (centres undefined) | -4.2% |
